In PubChem BioAssay (NCATS):
Where “and” joins values, the source holds several entries; their conditions need not be identical. Identical values can stand only once. Values without a mark were called inactive. Results filed as inconclusive are left out. Where a call stands in place of a potency, no number is given. Calls of active or inactive are those of the source. Unless noted, calls follow the shape of the dose curve; as a rule, active = well fitted curve in the direction sought with a large enough effect; inconclusive = small, poorly fitted or top-dose-only effect, or another doubt; inactive = no such curve, though single readings can be large; an effect the other way counts as inactive or inconclusive.

Key:
[1] = Cell Viability - N2a (AID 540); details: N2a mouse neuroblastoma cell viability; activity change, negative = cytotoxicity: at 92.2 µM (top of the series); also: nearly all actives have a fitted effect of over 45% in size
Method in brief: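 Mouse neuroblastoma N2a cells (1500/well) were preincubated 5 hr at 37 °C, then exposed to compounds for 40 hr at 37 °C in complete medium. Viability was read as intracellular ATP by CellTiter-Glo luminescence; AC50 from Hill fits.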

[2] = Cell Viability - Renal Proximal Tubule (AID 545); also: nearly all actives have a fitted effect of over 40% in size
Method in brief: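 Luminescent ATP signal (CellTiter-Glo) served as the viability read-out after 40 hr compound exposure of freshly isolated rat proximal tubule cells at 37 °C. Concentration-dependent ATP loss was fitted with the Hill equation to give AC50.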

[3] = Cellular Toxicity (caspase-3) SHSY5Y (AID 657)
Method in brief: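 qHTS, SH-SY5Y, 1500 cells/well, 5 h pre-incubation 37 °C; compound 16 h 37 °C; Caspase-Glo 3/7 1 h RT; luminescence. Norm.: DMSO = 0, 10 uM staurosporine = 100%. Hill fit → AC50.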

[4] = MultiTox-Fluor Cytotoxicity Assay - LYMP1-002 - Dead Cells (AID 960); also: nearly all actives have a fitted effect of over 60% in size
Method in brief: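 Human lymphoblastoid cells (LYMP1-002), 2500/well in complete medium, were exposed to compounds for 16 hr at 37 C. Dead-cell protease activity was read as bis-AAF-R110 fluorescence (Ex/Em 485/520), normalized to DMSO and 15 uM tetraoctylammonium bromide; AC50 from Hill fits.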

[5] = Cell Viability - LYMP2-023 (AID 975);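 also: cellular ATP measured by luciferase luminescence as viability proxy; nearly all actives have a fitted effect of over 55% in size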
Method in brief: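 Human lymphoblastoid cells (2500/well) were preincubated 5 hr at 37 C, then exposed to compounds for 24 hr at 37 C in complete medium. Cellular ATP was read by CellTiter-Glo luminescence, and AC50 came from Hill-equation fits.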

[6] = Cell Viability - LYMP1-002 - Assay at 24 hr (AID 993)
Method in brief: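 Human lymphoblastoid LYMP1-002 cells, 2500/well in complete medium, were treated with compounds for 24 h at 37 C; intracellular ATP was read by CellTiter-Glo luminescence. AC50 values came from Hill-equation fits of qHTS concentration-response data.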

[7] = biological target: Peroxisome proliferator-activated receptor gamma (Homo sapiens) (UniProt P37231); test: qHTS assay for small molecule agonists of peroxisome proliferator-activated receptor gamma signaling (AID 588536; active = well fitted curve in the direction sought with a large enough effect in the signal ratio, with a control signal flat, not every such curve was filed as active; the % refers to the signal ratio)
Sequence of Peroxisome proliferator-activated receptor gamma (Homo sapiens) (P37231 whole entry, looked up): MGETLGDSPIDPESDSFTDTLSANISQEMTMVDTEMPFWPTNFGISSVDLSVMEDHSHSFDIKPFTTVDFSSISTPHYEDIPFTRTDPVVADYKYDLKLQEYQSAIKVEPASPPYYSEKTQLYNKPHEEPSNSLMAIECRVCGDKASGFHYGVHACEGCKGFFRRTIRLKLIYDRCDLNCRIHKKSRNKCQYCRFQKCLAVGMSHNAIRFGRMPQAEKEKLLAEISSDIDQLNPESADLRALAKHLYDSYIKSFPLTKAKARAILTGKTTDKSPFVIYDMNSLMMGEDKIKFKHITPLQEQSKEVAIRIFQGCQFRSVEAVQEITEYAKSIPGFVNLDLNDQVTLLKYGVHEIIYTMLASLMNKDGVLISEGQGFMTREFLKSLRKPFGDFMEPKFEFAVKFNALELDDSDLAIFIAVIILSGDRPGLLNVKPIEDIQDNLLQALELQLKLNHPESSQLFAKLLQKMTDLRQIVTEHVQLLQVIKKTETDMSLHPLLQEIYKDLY
Method in brief: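 GeneBLAzer PPAR-gamma-UAS-bla HEK293 cells in 1% charcoal/dextran-treated FBS medium were treated 16 h at 37 C with compounds. Beta-lactamase activity was read by CCF4 ratio (460/530 nm). Response was normalized to 2 uM rosiglitazone (100%) and DMSO, then Hill-fitted for EC50 and efficacy.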

[8] = biological target: Vitamin D3 receptor (Homo sapiens) (UniProt P11473); test: qHTS assay for small molecule antagonists of vitamin D receptor signaling (AID 588541; calls by dose curve;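 also: receptor activated by calcitriol during compound treatment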)
Sequence of Vitamin D3 receptor (Homo sapiens) (P11473 whole entry, looked up): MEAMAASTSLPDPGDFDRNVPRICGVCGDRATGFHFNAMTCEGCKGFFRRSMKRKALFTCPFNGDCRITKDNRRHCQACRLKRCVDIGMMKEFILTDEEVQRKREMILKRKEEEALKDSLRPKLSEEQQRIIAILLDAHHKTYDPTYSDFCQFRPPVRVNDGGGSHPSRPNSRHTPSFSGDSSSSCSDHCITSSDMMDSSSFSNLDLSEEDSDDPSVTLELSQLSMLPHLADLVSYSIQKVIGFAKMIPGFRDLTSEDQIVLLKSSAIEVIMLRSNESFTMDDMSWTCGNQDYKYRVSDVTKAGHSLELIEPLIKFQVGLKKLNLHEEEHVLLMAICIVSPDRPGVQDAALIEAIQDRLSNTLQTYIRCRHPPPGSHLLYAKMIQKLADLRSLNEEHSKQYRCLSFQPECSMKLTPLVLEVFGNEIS
Method in brief: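 VDR-UAS-bla HEK293T cells (2000/well, 2% charcoal-stripped FBS) were treated with titrated compounds plus 1-alpha,25-dihydroxyvitamin D3 (50 nM or 3 nM final) for 16 h at 37 C. CCF4 beta-lactamase fluorescence was read; Hill fits gave IC50.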

[9] = biological target: Thyroid hormone receptor beta (Homo sapiens) (UniProt P10828); test: qHTS assay for small molecule antagonists of thyroid hormone receptor beta signaling (AID 588547; active = well fitted inhibition curve with a large enough effect in the signal ratio, with a control signal flat, not every such curve was filed as active; the % refers to the signal ratio;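 also: cells stimulated with 0.4 nM T3 agonist during compound exposure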); details: TR-UAS-bla HEK293, beta-lactamase ratio, antagonist mode, 18 h
Sequence of Thyroid hormone receptor beta (Homo sapiens) (P10828 whole entry, looked up): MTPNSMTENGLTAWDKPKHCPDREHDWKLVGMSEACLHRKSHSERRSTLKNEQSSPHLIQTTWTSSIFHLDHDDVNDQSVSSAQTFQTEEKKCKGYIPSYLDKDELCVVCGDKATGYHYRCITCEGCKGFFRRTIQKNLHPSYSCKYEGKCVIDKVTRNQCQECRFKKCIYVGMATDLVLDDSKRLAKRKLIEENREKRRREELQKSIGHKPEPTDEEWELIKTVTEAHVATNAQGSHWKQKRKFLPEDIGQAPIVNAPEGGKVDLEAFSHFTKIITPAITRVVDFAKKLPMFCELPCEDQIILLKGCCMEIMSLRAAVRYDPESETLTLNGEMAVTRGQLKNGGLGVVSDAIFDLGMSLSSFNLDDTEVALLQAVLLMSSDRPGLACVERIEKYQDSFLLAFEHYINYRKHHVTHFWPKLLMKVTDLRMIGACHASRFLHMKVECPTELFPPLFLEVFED
Method in brief: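 TR-UAS-bla GripTite HEK293 cells in 2% charcoal/dextran FBS medium were preincubated 4 h at 37 C, given compound (0.59 nM to 92 uM) plus 0.4 nM T3 (final) for 18 h, then CCF4 for 2 h at RT; Hill fit gave IC50.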

[10] = qHTS assay for small molecule disruptors of the mitochondrial membrane potential - 1 hr assay (AID 651754; calls by dose curve; also: nearly all actives have a fitted effect of over 35% in size; also: potency is read from the fitted curve at half-maximal effect)
Method in brief: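 HepG2 cells, attached overnight at 37C, were exposed to compound or DMSO vehicle for 1 hr at 37C, 5% CO2, then stained with Mito-MPS dye for 30 min. Red aggregate versus green monomer fluorescence reports membrane potential.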

[11] = qHTS assay for small molecule disruptors of the mitochondrial membrane potential - 5 hr assay (AID 651755; calls by dose curve; also: nearly all actives have a fitted effect of over 40% in size; also: potency is read from the fitted curve at half-maximal effect)
Method in brief: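 HepG2 cells, attached overnight at 37C, were exposed to compound or DMSO for 5 hr at 37C, 5% CO2. Mito-MPS dye was then added for 30 min, and fluorescence read at 490/535 nm (monomers) and 540/590 nm (aggregates).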

[12] = biological target: Tumor necrosis factor (Homo sapiens) (UniProt P01375); test: qHTS assay to identify small molecules that stimulate Tumor Necrosis Factor-alpha (TNF-alpha) secretion (AID 651757; active = well fitted curve in the direction sought with a large enough effect in the signal ratio; the % refers to the signal ratio)
Sequence of Tumor necrosis factor (Homo sapiens) (P01375 whole entry, looked up): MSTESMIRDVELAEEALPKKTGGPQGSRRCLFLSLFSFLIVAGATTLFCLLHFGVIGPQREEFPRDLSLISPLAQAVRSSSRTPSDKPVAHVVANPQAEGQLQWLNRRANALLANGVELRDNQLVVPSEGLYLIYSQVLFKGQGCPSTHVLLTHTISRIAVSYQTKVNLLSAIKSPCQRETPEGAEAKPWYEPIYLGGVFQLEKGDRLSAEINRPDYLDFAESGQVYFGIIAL
Method in brief: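 THP-1 cells were exposed to compounds for 17 hrs at 37 C, after which secreted TNF-alpha was measured by homogeneous HTRF (TR-FRET) using cryptate- and XL665-labeled anti-TNF-alpha antibodies, read after 3 hr at room temperature.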

[13] = biological target: Nuclear receptor ROR-gamma (Homo sapiens) (UniProt P51449); test: qHTS assay for small molecule antagonists of the retinoid-related orphan receptor gamma (ROR-gamma) signaling pathway (AID 651802); also: nearly all actives have a fitted effect of over 60% in size
Sequence of Nuclear receptor ROR-gamma (Homo sapiens) (P51449 whole entry, looked up): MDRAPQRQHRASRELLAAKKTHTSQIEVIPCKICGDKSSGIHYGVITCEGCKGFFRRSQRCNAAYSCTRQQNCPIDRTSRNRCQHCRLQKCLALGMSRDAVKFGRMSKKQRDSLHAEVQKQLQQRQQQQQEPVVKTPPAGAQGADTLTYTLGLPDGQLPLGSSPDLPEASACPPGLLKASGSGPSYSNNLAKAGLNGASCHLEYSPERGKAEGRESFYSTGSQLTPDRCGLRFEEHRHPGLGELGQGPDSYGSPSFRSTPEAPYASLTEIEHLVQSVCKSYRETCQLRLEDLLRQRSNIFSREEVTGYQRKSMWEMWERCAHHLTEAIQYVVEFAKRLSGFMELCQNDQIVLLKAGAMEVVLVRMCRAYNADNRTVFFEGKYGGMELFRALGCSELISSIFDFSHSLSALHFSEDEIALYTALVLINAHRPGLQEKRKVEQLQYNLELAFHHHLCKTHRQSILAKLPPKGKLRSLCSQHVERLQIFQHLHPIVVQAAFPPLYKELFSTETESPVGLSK
Method in brief: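 CHO cells carrying TET-inducible ROR-gamma and an ROR response element–luciferase reporter were exposed to compound, then induced with doxycycline. After 16hr at 37C, luminescence was read; lower signal indicates antagonism.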

[14] = qHTS assay for small molecule agonists of the antioxidant response element (ARE) signaling pathway measured by Nrf2-dependant transcriptional activity - cell viability counter screen (AID 720653; active = well fitted curve in the direction sought with a large enough effect in the repeat runs; an effect the other way counts as inactive or inconclusive); details: ARE-bla HepG2 viability, CellTiter-Glo ATP luminescence, 16 h; stronger effect = lower value
Method in brief: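 ARE-bla HepG2 cells (2,000/well) rested 5 hrs at 37C/5% CO2, then exposed to compounds in DMSO for 16 hrs. Viability was read in the same wells as intracellular ATP by luminescence, 30 min at room temperature after reagent addition.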

[15] = biological target: Mitogen-activated protein kinase 10 (Mus musculus) (UniProt Q61831); test: JNK3 AlphaScreen Assay (AID 530; active = well fitted curve in either direction with a large enough effect, not every such curve was filed as active;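 also: kinase came from lysate of stimulated human HepG2 cells; signal reports phosphorylation of biotinylated GST-cJun 1-79 at Ser73 with 10 µM ATP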)
Method in brief: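 JNK3 came from HepG2 lysates pre-activated with IL-1beta and TNF-alpha and phosphorylated biotinylated GST-cJun (1-79) at 10 uM ATP, pH 7.6, room temperature. Compounds were titrated. AlphaScreen signal used anti-phospho-cJun (Ser73) antibody.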

[16] = biological target: Cytochrome P450 3A4 (Homo sapiens) (UniProt P08684); test: qHTS Assay for Inhibitors and Substrates of Cytochrome P450 3A4 (AID 884); also: nearly all actives have a fitted effect of over 50% in size
Sequence of Cytochrome P450 3A4 (Homo sapiens) (P08684 whole entry, looked up): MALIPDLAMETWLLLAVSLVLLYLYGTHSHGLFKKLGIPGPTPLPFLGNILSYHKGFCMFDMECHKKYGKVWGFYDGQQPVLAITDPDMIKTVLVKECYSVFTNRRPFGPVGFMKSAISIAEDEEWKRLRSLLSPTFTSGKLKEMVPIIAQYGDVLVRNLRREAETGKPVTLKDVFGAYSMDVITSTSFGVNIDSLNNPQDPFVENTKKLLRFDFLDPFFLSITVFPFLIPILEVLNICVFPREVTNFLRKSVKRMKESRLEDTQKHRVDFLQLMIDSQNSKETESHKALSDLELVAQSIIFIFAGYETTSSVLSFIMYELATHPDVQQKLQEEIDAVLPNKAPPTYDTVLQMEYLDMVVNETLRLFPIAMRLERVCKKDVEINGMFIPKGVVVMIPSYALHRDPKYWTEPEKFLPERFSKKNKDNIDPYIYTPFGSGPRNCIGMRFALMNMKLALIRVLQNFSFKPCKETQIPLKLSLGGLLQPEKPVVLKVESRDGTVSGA
Method in brief: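 20 nM human CYP3A4 with 25 uM Luciferin-PPXE (at KM) in 200 mM KPO4, preincubated 10 min with compound; NADPH regeneration started a 60 min RT reaction. Luciferin detected by luminescence, normalized to 57 uM ketoconazole as full inhibition.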

[17] = biological target: Voltage-gated inwardly rectifying potassium channel KCNH2 (Homo sapiens) (UniProt Q12809); test: qHTS Assay for Small Molecule Inhibitors of the Human hERG Channel Activity (AID 588834);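 also: lower thallium flux fluorescence means stronger hERG block; nearly all actives have a fitted effect of over 50% in size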; also: potency is read from the fitted curve at half-maximal effect
Sequence of Voltage-gated inwardly rectifying potassium channel KCNH2 (Homo sapiens) (Q12809 whole entry, looked up): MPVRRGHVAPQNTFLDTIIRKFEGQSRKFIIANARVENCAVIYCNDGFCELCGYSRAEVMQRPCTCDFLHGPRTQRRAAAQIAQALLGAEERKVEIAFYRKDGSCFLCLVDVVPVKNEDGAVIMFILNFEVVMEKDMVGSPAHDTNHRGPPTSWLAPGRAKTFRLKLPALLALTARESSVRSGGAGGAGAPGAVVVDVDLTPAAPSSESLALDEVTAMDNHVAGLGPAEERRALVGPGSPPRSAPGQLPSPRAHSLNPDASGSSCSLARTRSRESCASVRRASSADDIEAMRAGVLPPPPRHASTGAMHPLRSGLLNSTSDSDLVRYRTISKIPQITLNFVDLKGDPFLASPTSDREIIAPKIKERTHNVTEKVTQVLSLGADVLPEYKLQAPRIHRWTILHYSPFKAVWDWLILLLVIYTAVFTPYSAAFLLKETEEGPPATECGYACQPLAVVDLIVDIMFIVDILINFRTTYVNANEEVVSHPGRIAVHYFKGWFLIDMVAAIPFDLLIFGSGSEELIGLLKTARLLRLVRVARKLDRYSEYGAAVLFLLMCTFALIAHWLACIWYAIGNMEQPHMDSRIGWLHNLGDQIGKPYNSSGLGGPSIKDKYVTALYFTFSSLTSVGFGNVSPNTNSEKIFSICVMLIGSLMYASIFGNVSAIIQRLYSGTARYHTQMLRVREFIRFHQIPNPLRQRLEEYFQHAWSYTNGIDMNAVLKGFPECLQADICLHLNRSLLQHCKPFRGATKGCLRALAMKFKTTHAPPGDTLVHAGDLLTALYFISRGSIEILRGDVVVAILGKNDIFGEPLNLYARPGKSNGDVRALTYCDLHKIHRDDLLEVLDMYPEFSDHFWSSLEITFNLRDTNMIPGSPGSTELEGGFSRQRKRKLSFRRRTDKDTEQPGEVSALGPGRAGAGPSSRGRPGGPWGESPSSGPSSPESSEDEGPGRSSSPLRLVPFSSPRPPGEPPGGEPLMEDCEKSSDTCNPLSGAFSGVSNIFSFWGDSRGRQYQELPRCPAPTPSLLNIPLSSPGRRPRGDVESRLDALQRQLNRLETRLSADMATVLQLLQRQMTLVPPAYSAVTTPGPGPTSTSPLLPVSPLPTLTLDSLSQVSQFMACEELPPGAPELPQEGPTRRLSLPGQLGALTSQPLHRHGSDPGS
Method in brief: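 hERG-BacMam U2OS, 2000 cells/well; 0.7X FluxOR loading 1 hr RT dark; cpd ~10 min 37 °C; stim buffer; FDSS fluorescence 2 min @ 1 s; AC50 Hill fit.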

[18] = qHTS assay for cell viability of HEK293 cells (AID 743288); details: ATP luminescence (CellTiter-Glo), 18 h, stronger effect = lower value; also: nearly all actives have a fitted effect of over 50% in size
Method in brief: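 HEK293 parental, 2,000 cells/well; ≥5 h pre-incubation 37 C; pintool compound addition; 18 h, 37 C; CellTiter-Glo 30 min RT; luminescence read.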

[19] = biological target: Nuclear receptor subfamily 1 group I member 2 (Rattus norvegicus) (UniProt Q9R1A7); test: qHTS assay for small molecule activators of the rat pregnane X receptor (rPXR) signaling pathway (AID 651751; call rule not given here); details: rPXR reporter cells, luciferase (One-Glo), 24 h
Sequence of Nuclear receptor subfamily 1 group I member 2 (Rattus norvegicus) (Q9R1A7 whole entry, looked up): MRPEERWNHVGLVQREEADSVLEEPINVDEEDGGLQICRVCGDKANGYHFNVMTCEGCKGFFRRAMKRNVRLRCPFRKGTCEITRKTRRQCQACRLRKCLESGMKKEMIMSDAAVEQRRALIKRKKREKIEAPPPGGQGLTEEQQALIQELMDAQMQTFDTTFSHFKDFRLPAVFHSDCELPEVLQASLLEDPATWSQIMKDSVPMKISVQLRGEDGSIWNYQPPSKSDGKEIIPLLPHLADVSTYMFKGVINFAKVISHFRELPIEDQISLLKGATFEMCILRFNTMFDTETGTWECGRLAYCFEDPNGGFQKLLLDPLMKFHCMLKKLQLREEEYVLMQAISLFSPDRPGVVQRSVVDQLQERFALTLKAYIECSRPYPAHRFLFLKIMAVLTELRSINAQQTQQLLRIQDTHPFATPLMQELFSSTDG

[20] = qHTS assay for small molecule activators of the human pregnane X receptor (PXR) signaling pathway (AID 720659; call rule not given here)

Compound	Potency [1]	outcome [2]	outcome [3]	Potency [4]	Potency [5]	Potency [6]	outcome [7]	outcome [8]	activity change % (negative = inhibition) [9]	Potency [10]	Potency [11]	outcome [12]	Potency [13]	max response [14]	Potency [15]	Potency [16]	Potency [17]	max response [18]	max response [19]	outcome [20]
CCCN(CCC)c1c([N+](=O)[O-])cc(C(F)(F)F)cc1[N+](=O)[O-]	inactive	inactive	inactive	inactive	inactive	inactive	inactive	inactive	9.18% and -4.26%	inactive	inactive	inactive	inactive	-5.66% and -9.4%						
[N-]=[N+]=[N-]		inactive	inactive	inactive		inactive	inactive	inactive	7.76%	inactive	inactive	inactive		-8.07%	inactive	inactive	inactive	0.516%	-8.68%	inactive
Nc1c(Cl)cc([N+](=O)[O-])cc1Cl			inactive	inactive	inactive		inactive	inactive	16.2% and 3.97%	29.8 µM (active)	42.2 µM (active)	inactive		8.8% and -9.21%	inactive	inactive	inactive	7.25% and -11.8%		inactive
Brc1cccc(-c2ccccc2)c1	inactive	inactive		inactive				inactive	0.106%	inactive	inactive	inactive	inactive		inactive	inactive	35.5 µM (active)		2.39%	inactive
C=CC(=O)OCCN(C)C	inactive	inactive	inactive	inactive	inactive	inactive	inactive	inactive	-23.4%	inactive	inactive	inactive	inactive	5.35%	inactive	inactive	inactive		2.48%	inactive
ClCC(Cl)Cl	inactive	inactive	inactive		inactive	inactive	inactive	inactive	8.38%	inactive	inactive	inactive	inactive	-5.62%		inactive	inactive	-18.4%	-0.324%	inactive
Cc1ccc(N)c(N)c1		inactive	inactive	inactive		inactive		inactive	-28.6%				inactive	-6.6%	inactive		inactive	-20.1%		
Oc1cccc(Cl)c1Cl	inactive	inactive	inactive	inactive	inactive	inactive	inactive		9.41%	inactive	inactive	inactive	inactive	0.417%	inactive	inactive		-3.83%	-2.09%	inactive
Clc1cccc(Cl)c1Cl	inactive	inactive	inactive	inactive	inactive	inactive	inactive	inactive	-6.61% and -16.3%	inactive	inactive	inactive	inactive	-3.73% and 1.34%		inactive	inactive	-5.25% and -0.775%	-2.59% and 0.772%	inactive
Nc1ccc(Oc2ccc(N)cc2)cc1	inactive	inactive		inactive	inactive	inactive	inactive			inactive	inactive		inactive		inactive		inactive	-1.7% and -3.88%	6.46% and 5.6%	inactive
CCCCCC[N+](=O)[O-]	inactive	inactive		inactive	inactive	inactive	inactive	inactive	-9.74%	inactive	inactive	inactive	inactive		inactive	inactive	inactive	7.41%	1.74%	inactive
